In PubChem BioAssay (Tox21):
A number with no mark means an inactive call. Results filed as inconclusive are left out. A call without a number means that no potency is given here. Calls of active or inactive are those of the source. Unless noted, calls come from the whole dose curve; as a rule, active = well fitted curve in the direction sought with a large enough effect in the repeat runs; inconclusive = weak or mixed curves; inactive = no such curve, though single readings can be large; an effect the other way counts as inactive or inconclusive.

Columns and labels:
[1] = molecular target: Thyrotropin receptor (Homo sapiens) (UniProt P16473); experiment: qHTS assay to identify small molecule antagonists of the thyroid stimulating hormone receptor (TSHR) signaling pathway (AID 1259385; calls by dose curve; note: nearly all actives have a fitted effect of over 20% in size)
Chain of Thyrotropin receptor (Homo sapiens) (P16473 whole entry, looked up): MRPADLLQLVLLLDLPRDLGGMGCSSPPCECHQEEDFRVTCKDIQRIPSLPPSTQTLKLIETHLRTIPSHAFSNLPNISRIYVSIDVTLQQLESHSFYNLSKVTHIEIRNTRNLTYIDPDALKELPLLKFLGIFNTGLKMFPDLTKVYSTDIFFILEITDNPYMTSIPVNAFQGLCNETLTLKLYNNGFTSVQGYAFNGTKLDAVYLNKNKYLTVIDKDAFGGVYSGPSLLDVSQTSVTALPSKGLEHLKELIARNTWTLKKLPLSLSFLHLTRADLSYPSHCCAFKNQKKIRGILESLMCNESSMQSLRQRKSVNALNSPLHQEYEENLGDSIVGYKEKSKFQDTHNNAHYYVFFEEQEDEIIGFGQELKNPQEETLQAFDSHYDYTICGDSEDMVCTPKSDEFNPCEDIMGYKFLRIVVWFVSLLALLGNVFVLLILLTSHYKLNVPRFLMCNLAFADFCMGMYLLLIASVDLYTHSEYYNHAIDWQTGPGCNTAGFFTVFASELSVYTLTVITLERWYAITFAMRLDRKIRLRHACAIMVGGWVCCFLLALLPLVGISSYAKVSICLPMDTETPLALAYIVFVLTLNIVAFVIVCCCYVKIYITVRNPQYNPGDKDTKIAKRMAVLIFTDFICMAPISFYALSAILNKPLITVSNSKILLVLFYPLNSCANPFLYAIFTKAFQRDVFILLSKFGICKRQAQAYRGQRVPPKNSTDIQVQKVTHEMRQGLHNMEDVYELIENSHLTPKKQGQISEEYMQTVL
Method in brief: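 TSHR-HEK293 cells were plated and held 18 h at 37C/5% CO2, then given compound plus Ro20-1724 and stimulated with TSH at 1.5 ng/mL final. After 30 min at room temperature, cAMP was detected with cAMP-d2/anti-cAMP-cryptate (1 h) by fluorescence.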

[2] = qHTS assay to identify small molecule agonists of the estrogen receptor alpha (ER-alpha) signaling pathway in the presence of an antagonist - cell viability counter screen (AID 1259386);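 note: series mostly up to about 92 µM; cells exposed to compounds for 22 h at 37 °C before the viability read; nearly all actives have a fitted effect of over 30% in size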
Method in brief: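 Viability counter screen using VM7Luc4E2 (full-length ER-alpha, four ERE-luciferase). The cells were treated with compounds alongside ICI-182,780 10.0nM for 22hr, and live-cell protease fluorescence was quantified with CellTiter-Fluor.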

[3] = molecular target: Progesterone receptor (Homo sapiens) (UniProt P06401); experiment: qHTS assay to identify small molecule agonists of the progesterone receptor (PR) signaling pathway (AID 1346784; calls by dose curve; note: nearly all actives have a fitted effect of over 30% in size; note: potency is the fitted concentration of half-maximal effect)
Chain of Progesterone receptor (Homo sapiens) (P06401 whole entry, looked up): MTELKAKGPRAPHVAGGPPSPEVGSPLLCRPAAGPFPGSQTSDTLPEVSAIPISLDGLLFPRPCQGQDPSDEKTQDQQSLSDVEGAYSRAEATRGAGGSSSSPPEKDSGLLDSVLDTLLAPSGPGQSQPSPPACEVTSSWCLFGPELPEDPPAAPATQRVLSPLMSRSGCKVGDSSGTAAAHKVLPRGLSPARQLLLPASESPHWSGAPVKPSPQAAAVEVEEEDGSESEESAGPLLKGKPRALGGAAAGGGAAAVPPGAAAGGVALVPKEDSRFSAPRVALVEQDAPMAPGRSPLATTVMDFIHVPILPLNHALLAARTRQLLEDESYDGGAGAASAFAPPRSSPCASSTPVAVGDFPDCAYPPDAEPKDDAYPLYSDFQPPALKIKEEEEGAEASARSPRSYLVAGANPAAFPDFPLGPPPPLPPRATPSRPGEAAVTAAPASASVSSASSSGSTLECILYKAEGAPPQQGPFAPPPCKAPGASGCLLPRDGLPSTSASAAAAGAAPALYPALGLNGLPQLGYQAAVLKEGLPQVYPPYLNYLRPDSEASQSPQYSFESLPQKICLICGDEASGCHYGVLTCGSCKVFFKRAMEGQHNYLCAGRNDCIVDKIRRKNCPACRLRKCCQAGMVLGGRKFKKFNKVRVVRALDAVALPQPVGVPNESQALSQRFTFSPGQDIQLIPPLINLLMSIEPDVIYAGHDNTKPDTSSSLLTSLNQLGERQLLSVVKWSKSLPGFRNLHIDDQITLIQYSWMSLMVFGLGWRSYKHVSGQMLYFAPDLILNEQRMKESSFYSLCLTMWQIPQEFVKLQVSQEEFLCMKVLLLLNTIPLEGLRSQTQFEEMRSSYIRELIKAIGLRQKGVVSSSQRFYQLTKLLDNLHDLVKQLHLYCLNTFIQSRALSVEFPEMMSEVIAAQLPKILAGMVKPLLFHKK
Method in brief: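 Fluorescence from LiveBLAzer B/G FRET substrate cleavage (2 hr, RT) reported PR activation in PR-UAS-bla HEK 293T cells treated 16 hr at 37C/5% CO2 with compounds; medium contained 2% charcoal-stripped FBS.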

[4] = molecular target: Progesterone receptor (Homo sapiens) (UniProt P06401); experiment: qHTS assay to identify small molecule antagonists of the progesterone receptor (PR) signaling pathway (AID 1346795; active = well fitted inhibition curve with a large enough effect in the signal ratio in the repeat runs, not every such curve was filed as active; the % refers to the signal ratio; note: potency is the fitted concentration of half-maximal effect)
Method in brief: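 Fluorescence intensity measured 2 hr after adding beta-lactamase FRET substrate to PR-UAS-bla HEK293T cells that had been co-treated 16 hr with compound and 1 nM R5020 (final concentration) in 2% charcoal-stripped FBS.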

[5] = qHTS assay to identify small molecule antagonists of the progesterone receptor (PR) signaling pathway - cell viability counter screen (AID 1346798); note: series mostly up to about 92 µM; nearly all actives have a fitted effect of over 50% in size
Method in brief: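 CellTiter-Glo luminescence; PR-UAS-bla HEK293T, 3,000 cells/well; compound + R5020, 16 hr, 37C/5% CO2; 30 min RT before read.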

[6] = qHTS assay to identify small molecule agonists of the progesterone receptor (PR) signaling pathway - cell viability counter screen (AID 1346799; calls by dose curve; note: nearly all actives have a fitted effect of over 45% in size)
Method in brief: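 In parallel with the beta-lactamase readout, cytotoxicity toward PR-UAS-bla HEK293T cells was measured by CellTiter-Glo luminescence following 16 hr compound incubation in 2% charcoal-stripped FBS medium.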

[7] = qHTS assay to identify small molecule antagonists of the TGF-beta/Smad signaling pathway - cell viability counter screen (AID 1346824); note: nearly all actives have a fitted effect of over 50% in size
Method in brief: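 SBE-bla HEK 293T cells were plated overnight at 37 C, then given compounds in DMSO plus TGF-beta1 (added as 0.25 ng/mL solution) for 5 hr. After the bla read, CellTiter-Glo was added to the same wells and luminescence read after 30 min at room temperature.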

[8] = qHTS assay to identify small molecule agonists of the TGF-beta/Smad signaling pathway - cell viability counter screen (AID 1346829); note: top concentration of the series differs between compounds; nearly all actives have a fitted effect of over 45% in size
Method in brief: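 Here the cytotoxicity of library compounds is measured in SBE-bla HEK 293T cells treated for 5 hr, using CellTiter-Glo added to wells already read for the beta-lactamase reporter.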

[9] = qHTS assay to identify small molecule agonists of the TGF-beta/Smad signaling pathway (AID 1346859; active = well fitted activation curve with a large enough effect in the signal ratio in the repeat runs, not every such curve was filed as active; the % refers to the signal ratio; note: series mostly up to about 77 µM)
Method in brief: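 After overnight seeding, SBE-bla HEK 293T cells are dosed with compounds in DMSO and kept 5 hr at 37 C, 5% CO2. LiveBLAzer-type FRET substrate is then applied for 2 hr at room temperature.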

[10] = molecular target: Thyrotropin-releasing hormone receptor (Homo sapiens) (UniProt P34981); experiment: qHTS assay to identify small molecule antagonists of the thyrotropin-releasing hormone receptor (TRHR) signaling pathway (AID 1346877; active = well fitted inhibition curve with a large enough effect in the repeat runs, not every such curve was filed as active; note: series mostly up to about 51 µM)
Chain of Thyrotropin-releasing hormone receptor (Homo sapiens) (P34981 whole entry, looked up): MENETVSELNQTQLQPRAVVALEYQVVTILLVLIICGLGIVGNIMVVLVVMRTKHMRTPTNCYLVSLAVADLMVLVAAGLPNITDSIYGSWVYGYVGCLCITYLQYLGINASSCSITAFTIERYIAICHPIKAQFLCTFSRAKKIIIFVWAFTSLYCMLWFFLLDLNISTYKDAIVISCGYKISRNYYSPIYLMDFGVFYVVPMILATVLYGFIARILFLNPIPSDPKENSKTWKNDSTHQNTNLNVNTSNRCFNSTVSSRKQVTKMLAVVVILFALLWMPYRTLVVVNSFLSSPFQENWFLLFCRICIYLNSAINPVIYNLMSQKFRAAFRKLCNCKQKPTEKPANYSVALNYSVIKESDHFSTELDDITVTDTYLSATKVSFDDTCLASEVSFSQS
Method in brief: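 Following an 18 h incubation at 37 °C and a 2 h calcium dye load, TRHR-HEK293 cells were exposed to compound (5 min, room temperature) and challenged with TRH, 1 nM final.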

[11] = molecular target: Thyrotropin-releasing hormone receptor (Homo sapiens) (UniProt P34981); experiment: qHTS assay to identify small molecule agonists of the thyrotropin-releasing hormone receptor (TRHR) signaling pathway (AID 1346891; calls by dose curve;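 note: HEK293 cells expressing TRHR with calcium dye readout; series mostly up to about 58 µM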)
Method in brief: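 Compounds were tested as agonists at 15 concentrations, in triplicate, on TRHR-Hek293 cells; calcium-sensitive dye fluorescence was recorded for 3 min following addition.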

[12] = Human pregnane X receptor (PXR) small molecule agonists, qHTS cell viability counter screen (AID 1346977); note: nearly all actives have a fitted effect of over 50% in size
Method in brief: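 Viability counter screen: CellTiter-Fluor signal in PXR-Luc HepG2 cells, 24hr compound exposure, 37C, 5% CO2.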

[13] = Caspase-3/7 induction in HepG2 cells by small molecules, qHTS assay (AID 1346978); note: nearly all actives have a fitted effect of over 15% in size
Method in brief: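 Wild-type HepG2 cells (2,000/well) were settled 5 h at 37 C, 5% CO2, then exposed to compounds in DMSO for 17 h. Caspase-3/7 activity was read by luminescence 30 min after adding Caspase-Glo 3/7 reagent at room temperature.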

[14] = Caspase-3/7 induction in CHO-K1 cells by small molecules, qHTS cell viability counter screen (AID 1346979); note: nearly all actives have a fitted effect of over 35% in size
Method in brief: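 Viability readout by fluorescence (CellTiter-Fluor) on wild-type CHO-K1 cells exposed for 16hr at 37C and 5% CO2 to compounds delivered in DMSO; reagent incubated 1hr before reading.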

[15] = Caspase-3/7 induction in CHO-K1 cells by small molecules, qHTS assay (AID 1346980); note: nearly all actives have a fitted effect of over 15% in size
Method in brief: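 Wild-type cells were seeded at 1,500 per well and settled 5 hr at 37 C, 5% CO2, then exposed to DMSO-dissolved compounds for 17 hr. Caspase-Glo 3/7 reagent was added, and luminescence was read after 30min at room temperature.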

[16] = Caspase-3/7 induction in HepG2 cells by small molecules, qHTS cell viability counter screen (AID 1346981); note: series mostly up to about 92 µM; nearly all actives have a fitted effect of over 30% in size
Method in brief: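 Viability determined by CellTiter-Fluor fluorescence in HepG2 wells also used for the luminescent Caspase-Glo 3/7 read. Compounds were present for 16 hr at 37 C, 5% CO2 before reagent addition.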

[17] = molecular target: Nuclear receptor subfamily 1 group I member 2 (Homo sapiens) (UniProt O75469); experiment: Human pregnane X receptor (PXR) small molecule agonists, qHTS assay (AID 1346982); note: nearly all actives have a fitted effect of over 35% in size; note: potency is the fitted concentration of half-maximal effect
Chain of Nuclear receptor subfamily 1 group I member 2 (Homo sapiens) (O75469 whole entry, looked up): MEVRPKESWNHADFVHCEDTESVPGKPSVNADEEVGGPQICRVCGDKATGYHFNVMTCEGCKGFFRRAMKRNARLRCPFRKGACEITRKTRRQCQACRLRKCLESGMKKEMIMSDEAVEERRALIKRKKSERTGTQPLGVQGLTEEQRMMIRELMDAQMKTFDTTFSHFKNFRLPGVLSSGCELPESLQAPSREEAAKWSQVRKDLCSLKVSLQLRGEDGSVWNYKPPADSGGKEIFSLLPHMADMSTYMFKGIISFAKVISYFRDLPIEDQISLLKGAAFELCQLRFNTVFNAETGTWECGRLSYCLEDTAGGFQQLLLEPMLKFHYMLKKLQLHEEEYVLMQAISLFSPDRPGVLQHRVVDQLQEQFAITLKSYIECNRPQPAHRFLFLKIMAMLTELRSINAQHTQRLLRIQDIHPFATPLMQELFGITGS
Method in brief: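 Compound-induced hPXR transactivation of a CYP3A4 luciferase reporter was scored in HepG2 PXR-Luc cells over 24 hr at 37 C, 5% CO2, by luminescence.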

[18] = molecular target: Cytochrome P450 2D6 (Homo sapiens) (UniProt P10635); experiment: Cytochrome P450 Family 2 Subfamily D Member 6 (CYP2D6) small molecule antagonists: luciferase reporter qHTS assay (AID 1671196); note: nearly all actives have a fitted effect of over 50% in size; note: potency is the fitted concentration of half-maximal effect; for activity change, negative = inhibition: series mostly up to about 120 µM
Chain of Cytochrome P450 2D6 (Homo sapiens) (P10635 whole entry, looked up): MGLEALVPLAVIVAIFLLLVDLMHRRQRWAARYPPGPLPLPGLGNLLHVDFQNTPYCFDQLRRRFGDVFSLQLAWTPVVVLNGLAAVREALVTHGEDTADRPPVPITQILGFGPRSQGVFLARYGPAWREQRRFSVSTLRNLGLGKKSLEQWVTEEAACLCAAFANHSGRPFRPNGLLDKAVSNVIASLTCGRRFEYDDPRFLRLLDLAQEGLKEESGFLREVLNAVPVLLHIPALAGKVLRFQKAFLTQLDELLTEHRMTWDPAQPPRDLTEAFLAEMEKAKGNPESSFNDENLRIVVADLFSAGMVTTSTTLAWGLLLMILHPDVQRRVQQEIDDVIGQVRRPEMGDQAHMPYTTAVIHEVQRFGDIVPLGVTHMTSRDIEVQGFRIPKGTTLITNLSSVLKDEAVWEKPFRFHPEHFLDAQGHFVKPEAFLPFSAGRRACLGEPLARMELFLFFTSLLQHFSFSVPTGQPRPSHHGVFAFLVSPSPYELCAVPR
Method in brief: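 Each well received CYP2D6 with its proluciferin substrate and chemical, sat 10 min, then got NADPH regeneration solution for 1 h at room temperature. Luminescence in RLU served as the activity measure.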

[19] = molecular target: Nuclear receptor subfamily 1 group I member 2 (Rattus norvegicus) (UniProt Q9R1A7); experiment: Rat pregnane X receptor (rPXR) activation by small molecules, qHTS assay (AID 1346983); details: rPXR luciferase reporter cells, One-Glo luminescence, 24 h; max activation: hits give high values; note: nearly all actives have a fitted effect of over 20% in size
Chain of Nuclear receptor subfamily 1 group I member 2 (Rattus norvegicus) (Q9R1A7 whole entry, looked up): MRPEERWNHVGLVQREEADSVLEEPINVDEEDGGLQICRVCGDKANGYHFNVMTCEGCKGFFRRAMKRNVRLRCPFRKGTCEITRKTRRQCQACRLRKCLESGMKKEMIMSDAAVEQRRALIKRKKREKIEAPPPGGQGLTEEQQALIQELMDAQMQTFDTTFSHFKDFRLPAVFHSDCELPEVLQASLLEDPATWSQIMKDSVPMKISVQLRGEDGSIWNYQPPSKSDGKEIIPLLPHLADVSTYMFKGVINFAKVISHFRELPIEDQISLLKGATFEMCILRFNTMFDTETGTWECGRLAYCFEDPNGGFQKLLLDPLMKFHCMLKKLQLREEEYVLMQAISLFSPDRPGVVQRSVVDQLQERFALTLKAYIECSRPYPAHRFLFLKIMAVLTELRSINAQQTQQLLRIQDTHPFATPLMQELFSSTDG
Method in brief: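 Cell-based rPXR luciferase reporter assay, 2,000 cells per well, rested 5hr at 37 C before compound addition in DMSO, then 24 hr at 37 C. One-Glo reagent was added and luminescence read after 30 min at room temperature.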

[20] = molecular target: Nuclear receptor subfamily 1 group I member 2 (Homo sapiens) (UniProt O75469); experiment: CYP3A4 induction through human pregnane X receptor (PXR) by small molecules, qHTS assay (AID 1346984); note: nearly all actives have a fitted effect of over 40% in size
Method in brief: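 Readings come from a luciferase reporter: DPX-2 cells, which are HepG2 cotransfected with PXR and a CYP3A4-promoter construct, were exposed to test compounds for 24 h at 37C before One-Glo detection.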

With `O=C(O)c1cccc(C[C@@H]2COc3ccc(OCc4nc5cc(F)ccc5s4)cc3[C@@H]2O)c1` the Potency [1] was “inactive”, the Potency [2] was “inactive” and the Potency [3] was “inactive”. For the same molecule, the Potency [4] was “inactive”, the Potency [5] was “inactive” and the Potency [6] was “inactive”. For the same molecule, the outcome [7] was “inactive”, the Potency [8] was “inactive” and the Potency [9] was “inactive”. The outcome [10] was “inactive”, the outcome [11] was “inactive” and the Potency [12] was “inactive”. For the same molecule, the Potency [13] was “inactive”, the Potency [14] was “inactive” and the outcome [15] was “inactive”. For the same molecule, the Potency [16] was “inactive”, the Potency [17] was “inactive” and the Potency [18] was “inactive”.

For `CNc1c2c(nn1C)CCCC2`, the Potency [1] was “inactive”, the Potency [2] was “inactive” and the Potency [3] was “inactive”. The Potency [4] was “inactive”, the Potency [5] was “inactive” and the Potency [6] was “inactive”. For the same molecule, the outcome [7] was “inactive”, the Potency [8] was “inactive” and the Potency [9] was “inactive”. For the same molecule, the outcome [10] was “inactive”, the outcome [11] was “inactive” and the Potency [12] was “inactive”. For the same molecule, the Potency [13] was “inactive”, the Potency [14] was “inactive” and the Potency [16] was “inactive”. For the same molecule, the Potency [17] was “inactive”, the max activation [19] was -2.75% and the Potency [20] was “inactive”. For the same molecule, the Potency [18] was “inactive”.

In the case of `CC(C)(C)C(O)/C=C/c1ccc2c(c1)OCO2` (stereo unspecified), the Potency [1] is reported as “inactive”, the Potency [2] is reported as “inactive” and the Potency [3] is reported as “inactive”. The Potency [4] was 23.7 µM (active), the Potency [5] was “inactive” and the Potency [6] was “inactive”. The outcome [7] was “inactive”, the Potency [8] was “inactive” and the Potency [9] was “inactive”. The outcome [10] was “inactive”, the outcome [11] was “inactive” and the Potency [12] was “inactive”. For the same molecule, the Potency [13] was “inactive”, the Potency [14] was “inactive” and the Potency [16] was “inactive”. For the same molecule, the Potency [17] was 29.8 µM (active) and the Potency [18] was 27.5 µM (active).

In the case of `O=c1[nH][nH]c(=O)c2cc([N+](=O)[O-])ccc12`, the Potency [1] is reported as “inactive”, the Potency [2] is reported as “inactive” and the Potency [3] is reported as “inactive”. The Potency [4] was “inactive”, the Potency [5] was “inactive” and the Potency [6] was “inactive”. For the same molecule, the outcome [7] was “inactive”, the Potency [8] was “inactive” and the Potency [9] was “inactive”. The outcome [10] was “inactive”, the outcome [11] was “inactive” and the Potency [12] was “inactive”. For the same molecule, the Potency [13] was “inactive”, the outcome [15] was “inactive” and the Potency [17] was “inactive”. For the same molecule, the Potency [18] was “inactive”.

For `CCCCCCCCCCCCCOC(=O)CCSCCC(=O)OCCCCCCCCCCCCC`, the activity change, negative = inhibition [1] was -0.382% [at 19 µM], the activity change, negative = cytotoxicity [2] was -1.3% [at 19 µM] and the Potency [3] was 0.644 µM (active). It also gave an activity change, negative = inhibition [4] of 5.83% [at 18.9 µM], an activity change, negative = cytotoxicity [5] of -8.45% [at 18.9 µM] and an activity change, negative = cytotoxicity [6] of 36.2% [at 19 µM]. It also gave a viability change, negative = cytotoxic [7] of 16.1% [at 15.8 µM], an activity change, negative = cytotoxicity [8] of -1.41% [at 15.8 µM] and an activation [9] of 1.33% [at 15.8 µM]. For the same molecule, the activity, negative = inhibition [10] was 4.46% [at 10.5 µM], the activation [11] was 0.934% [at 11.8 µM] and the activity change, negative = cytotoxicity [12] was -0.253% [at 19 µM]. For the same molecule, the caspase activation [13] was 0.0624% [at 19 µM], the activity change, negative = cytotoxicity [14] was 0.0364% [at 19 µM] and the caspase-3/7 activation [15] was 0.789% [at 19 µM]. For the same molecule, the activity change, negative = cytotoxicity [16] was 6.29% [at 19 µM], the activation [17] was 3.58% [at 19 µM] and the activity change, negative = inhibition [18] was -6.54% [at 23.6 µM].

With `O=NN(CCCl)C(=O)NCCCl` the Potency [1] was “inactive”, the Potency [2] was “inactive” and the Potency [3] was “inactive”. The Potency [4] was “inactive”, the Potency [5] was “inactive” and the Potency [6] was “inactive”. The outcome [7] was “inactive”, the Potency [8] was “inactive” and the Potency [9] was “inactive”. The outcome [10] was “inactive”, the outcome [11] was “inactive” and the Potency [12] was “inactive”. The Potency [13] was “inactive”, the Potency [14] was “inactive” and the outcome [15] was “inactive”. The Potency [16] was “inactive”.

With `CCNc1nc(N)nc(Cl)n1` the Potency [1] was “inactive”, the Potency [2] was “inactive” and the Potency [3] was “inactive”. For the same molecule, the Potency [4] was “inactive”, the Potency [5] was “inactive” and the Potency [6] was “inactive”. For the same molecule, the outcome [7] was “inactive”, the Potency [8] was “inactive” and the Potency [9] was “inactive”. The outcome [10] was “inactive”, the outcome [11] was “inactive” and the Potency [12] was “inactive”. The Potency [13] was “inactive”, the Potency [14] was “inactive” and the outcome [15] was “inactive”. For the same molecule, the Potency [16] was “inactive” and the Potency [17] was “inactive”.
